Rows were chosen to be rich in hits. Some 2.8% of all compounds tested hit in one or more screens of this group.
IP6K1 inhibitor = IP6K1 kinase inhibition | 0.81% of 140,000 active | activity change, % (series mostly up to about 58 µM) | Q92551 | IP6K1 kinase, ADP-Glo luminescence, 2 h; hits give low values; in the data active means activity change below about -25%; further: on the % scale 0 is the no-effect control and ±100 the full control effect
Target sequence (Q92551 whole entry, looked up): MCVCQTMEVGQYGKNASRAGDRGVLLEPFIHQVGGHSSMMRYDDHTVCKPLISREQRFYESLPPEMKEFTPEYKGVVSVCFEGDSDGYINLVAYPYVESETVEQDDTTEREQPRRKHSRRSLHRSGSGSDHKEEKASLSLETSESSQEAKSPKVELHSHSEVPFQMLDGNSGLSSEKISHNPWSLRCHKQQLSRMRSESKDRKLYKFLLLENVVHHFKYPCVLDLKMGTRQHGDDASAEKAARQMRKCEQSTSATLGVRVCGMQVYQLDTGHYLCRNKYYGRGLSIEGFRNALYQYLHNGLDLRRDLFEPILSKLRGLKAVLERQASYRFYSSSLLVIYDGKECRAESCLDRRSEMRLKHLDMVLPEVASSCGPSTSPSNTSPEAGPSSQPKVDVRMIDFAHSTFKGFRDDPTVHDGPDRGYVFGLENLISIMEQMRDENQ
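ADP-Glo luminescence measures ADP made by human IP6K1 during a 2 h RT reaction with ATP/IP6 (mix at 1.3 mM/130 uM); top library doses 57.5 and 19.1 uM final.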
KDM5B inh = inhibitors of human KDM5B histone demethylase. AID 1347165. 2.6% of 220,000 active. Potency, µM (highest dose often 57.7 µM), usual class: inhibitors. KDM5B demethylase, FDH-coupled NADH fluorescence (FDH is formaldehyde dehydrogenase); further: potency means the concentration at half of the fitted maximal effect; 0% is about no effect; nearly all actives have a fitted effect of over 70% in size
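KDM5BΔAP (200 nM final) in 50 mM HEPES pH 7.5, 0.01% Tween-20 was preincubated 10 min at RT with compound over a concentration range. Substrate mix (H3K4me3 12.5 µM, α-KG 25 µM, Fe²⁺, ascorbate, NAD⁺, FDH) was added, and NADH fluorescence change over 30 min gave dose-response curves.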
* marks the source's active call; other numbers are inactive results; i = inactive; ? = inconclusive; · = no result given.

SMILES | IP6K1 inhibitor | KDM5B inh
CN1CCOc2nc(-c3cccc(OC(F)(F)F)c3)ncc2C1=O | 2.7 | i
O=C(NCc1ccc(Cl)nc1)c1cc2cccnn2n1 | 4.4 | 35.5µM*
CCC1(C)Cc2c(sc3nc(SC)nc(N4CCCCC4)c23)CO1 (stereo not drawn) | · | i
O=C1NCCCCCCN(Cc2ccncc2)[C@@H]2CN(Cc3cccnc3)CC[C@@H]12 | 0.3 | ?
Cc1ccc(C)c(-c2csc(NC(=O)CN(C)CC(=O)Nc3ccccc3C(F)(F)F)n2)c1 | · | i
O=C(NCc1cccs1)c1cc(-c2ccccc2)c2nncn2n1 | 2.4 | ·
Cc1noc(C)c1-c1cc2cc(C(C)C)oc2c(-c2ccc(CO)cc2)n1 | -8.4 | 28.2µM*
CC(C)c1noc(-c2cccn3c(CNC(=O)c4ccccc4F)nnc23)n1 | 5.6 | ?
CN(C)c1ncc2c(n1)C(C)(C(=O)Nc1ccccc1)CCC2 (stereo not drawn) | -2.7 | 35.5µM*
Cc1ccc2c(n1)O[C@@H](COCc1ccccc1)CN(Cc1ccc3c(c1)OCO3)C2=O | 38.0 | ·
COC(=O)[C@@H]1Cc2c([nH]c3ccccc23)[C@H]2C[C@@H](NCCO)C[C@@H](c3ccccc3)N21 | -10.0 | ?
c1ccc(-c2noc(-c3cncnc3N3CCN(c4ccccc4)CC3)n2)cc1 | -12.8 | ?
O=C1Nc2ccc(-c3ccccc3)cc2C(=O)N2CCN(C(=O)c3cccnc3)C[C@H]12 | 3.3 | ?
CCOc1ccccc1C(=O)NCc1nnc2ccc(-c3ccccc3)nn12 | 3.1 | 25.1µM*
CC(C)NC(=O)C(Cl)c1ccccc1 (stereo not drawn) | · | i
CN(Cc1ccccc1)c1nc(-c2cccnc2)nc2ccccc12 | · | i
Cc1ccc(Cl)cc1-n1nc(-c2c(C)nc3scc(CC(=O)NCCC(C)C)n3c2=O)cc1C | 6.3 | 22.4µM*
COc1ccc(-c2cc(N3CCC(NC(=O)c4ccc(Br)cc4)C3)n[nH]2)cc1 (stereo not drawn) | 7.3 | 11.2µM*
FC(F)(F)c1cc(Cl)c2nc(-c3cccc(Br)c3)cn2c1 | · | i
O=C(Cc1ccc(N(Cc2cccc(F)c2)C(=O)c2ccco2)cc1)NCc1ccco1 | -4.6 | ?
O=c1cc(N2CCOCC2)oc2c(-c3ccccc3F)nccc12 | -21.1 | ?
Cc1noc([C@@H]2CN(C(=O)c3ccc4[nH]ccc4c3)C[C@H]2CO)n1 | -12.4 | i
CCNc1c(NC(=O)Nc2ccc(OCC)cc2)c(=O)oc2ccccc12 | · | i
Cc1cccc(C)c1OCc1nc2c3c(ncn2n1)OC1=C(C(=O)CCC1)C3c1ccco1 (stereo not drawn) | · | i
NC(=O)c1ccc(CNC(=O)c2ccc(C(F)(F)F)cc2)cc1 | · | i
SMILES | IP6K1 inhibitor | KDM5B inh
O=[S+]([O-])(c1cccc(C(F)(F)F)c1)N1CCC2(CCN(Cc3cccs3)c3ccccc3O2)CC1 | -1.1 | 11.2µM*
COCc1ccc(C(=O)N[C@@H]2COCC[C@@H]2OCc2c(C)noc2C)o1 | -10.2 | i
CCN(CC)C(=O)CCc1c(C)nn(-c2ccccc2)c1Oc1ccc(F)cc1F | 12.0 | i
CCOc1ccc(NC(=O)Cc2c(C)[nH]n(-c3nc(-c4ccc(Cl)cc4)cs3)c2=O)cc1 | · | i
C#CCNC(=O)c1cn2cc(-c3cccc(C(F)(F)F)c3)sc2n1 | 15.3 | ·
O=C(NCc1ccc(S(=O)(=O)N2CCOCC2)cc1)c1ccc(OC(F)(F)F)cc1 | · | i
Cn1nc(C(=O)NC2CCCc3c2[nH]c2ccccc32)c2ccccc2c1=O (stereo not drawn) | 0.0 | 25.1µM*
C[n+]1cccc(C(=O)N=S(C)C)c1 | · | i
C[S+](=O)([O-])Nc1cccc(-c2cc3c(ccn3Cc3cccnc3)c(C3=CCOCC3)n2)c1 | -9.5 | ?
O=C(Nc1cccc(F)c1)N1Cc2[nH]cnc2C[C@H]1c1nc(-c2ccc(Cl)cc2)no1 | 12.5 | i
COc1cccc(CC(=O)NCc2nnc3ccc(-c4ccc(C)c(C)c4)nn23)c1 | 0.3 | ?
COc1cccc(-c2cc3c(ccn3Cc3cccnc3)c(C3=CCOCC3)n2)c1OC | 10.2 | 28.2µM*
COc1ccccc1-c1[nH]nc2ncc(-c3cccc(F)c3)nc12 | 9.9 | ·
COCCCNC(=O)c1ccc2c(c1)n(Cc1ccc(OC)cc1)c(=O)c1ccnn12 | -0.4 | i
Cc1ccc(-c2ccc3nnc(CNC(=O)c4ccc(F)c(F)c4)n3n2)cc1 | -16.0 | 28.2µM*
Cc1nn2c(c1-c1cccnc1N1CCOCC1)N(Cc1ccccc1)CCC2 | 2.3 | ?
O=C(Cc1ccccc1)N1CCC(Cc2nc(-c3ccccc3)n[nH]2)CC1 | 16.7 | i
CCc1ccc([S+](=O)([O-])c2nnn3c2nc(NCc2ccncc2)c2ccccc23)cc1 | 21.7 | 50.1µM*
Cn1cccc1C(=O)N[C@@H]1CN(c2ncccn2)C[C@H]1CO | 6.9 | ?
CNC(=O)c1cc(-c2ccccc2O)cc2c1OCCN2Cc1cccnc1 | 2.9 | 31.6µM*
COc1ccc(CC(=O)N2CCCN(c3cc(-c4ccc(OC)cc4)[nH]n3)CC2)cc1 | -3.9 | ?
CC(C)(C)CC(=O)N1CCC(N2C(=O)C3(CCCCC3)C2c2ccncc2)CC1 (stereo not drawn) | -3.4 | i
Cn1nc(C2CCNC2)c2c(C(=O)N3CCOCC3)cc(C3CC3)nc21 (stereo not drawn) | -1.6 | 89.1µM*

Source: PubChem (National Center for Advancing Translational Sciences (NCATS))
